# From the antibiotic and cytotoxicity screens of Wong et al. (2023)
# The campaign covered roughly 39,000 compounds. About 1,500 (3.8%) were called active. The list comes from a sample in which actives are over-represented; it also holds similar structures and randomly drawn compounds.
# Tested on: HSkMC (human skeletal muscle cells)
# Assay: cytotoxicity call (relative viability < 0.9)
# Details: 10 µM
row,SMILES,cytotoxicity call
1,C[C@@H]1CN([C@@H](C)CO)C(=O)Cc2cc(NC(=O)Nc3ccccc3)ccc2O[C@@H]1CN(C)Cc1ccc(Oc2ccccc2)cc1,active
2,O=C(C[C@@H]1CC[C@@H]2[C@H](COC[C@H](O)CN2C(=O)Nc2ccc(F)cc2)O1)NCCCN1CCOCC1,inactive
3,COc1ccccc1C#Cc1ccc2c(c1)O[C@H](CN(C)Cc1cncnc1)[C@@H](C)CN([C@H](C)CO)S2(=O)=O,inactive
4,C[C@H](CO)N1C[C@H](C)[C@H](CN(C)Cc2ccc(-c3ccccc3)cc2)Oc2ccc(NS(=O)(=O)c3ccc(Cl)cc3)cc2CC1=O,inactive
5,C[C@@H]1CN([C@H](C)CO)C(=O)c2cc(NC(=O)Cc3ccccc3)ccc2O[C@@H](C)CCCCO[C@@H]1CN(C)C(=O)C1CCCCC1,inactive
6,CN(Cc1ccc(/C=C/C(=O)Nc2ccc(-c3cccs3)cc2N)cc1)CC12CC3CC(CC(C3)C1)C2,inactive
7,C[C@H]1CN([C@@H](C)CO)S(=O)(=O)c2ccc(C3=CCCC3)cc2O[C@@H]1CN(C)C(=O)c1cnccn1,inactive
8,CCNC(=O)C[C@@H]1C=C[C@@H](NC(=O)C2CC2)[C@@H](CO)O1,inactive
9,C[C@@H]1CCCCO[C@H](CN(C)C(=O)c2ccncc2)[C@H](C)CN([C@H](C)CO)C(=O)c2cc(NS(=O)(=O)c3cn(C)cn3)ccc2O1,inactive
10,C[C@H]1CN([C@@H](C)CO)C(=O)c2cccc(NS(=O)(=O)c3cccs3)c2O[C@H]1CN(C)S(=O)(=O)c1cccs1,inactive
11,COc1ccc(CN(C)C[C@@H]2OCCCC[C@@H](C)Oc3ccc(NC(=O)Nc4cccc5ccccc45)cc3C(=O)N([C@@H](C)CO)C[C@@H]2C)cc1,inactive
12,COc1ccc(S(=O)(=O)N(C)C[C@@H]2Oc3ccc(NC(=O)Nc4cccc5c4CCCC5)cc3CC(=O)N([C@@H](C)CO)C[C@@H]2C)cc1Cl,inactive
13,C[C@@H]1CCCCO[C@H](CN(C)CC2CCCCC2)[C@H](C)CN([C@@H](C)CO)C(=O)c2cc(NS(=O)(=O)c3ccc(Cl)cc3)ccc2O1,active
14,Cc1cc(C(=O)Nc2cccc3c2O[C@H](CN(C)S(=O)(=O)c2ccc(F)cc2)[C@@H](C)CN([C@H](C)CO)C3=O)n(C)n1,inactive
15,O=C(O[C@H]1[C@H](O)[C@@H](CO)O[C@H](c2c(O)cc(O)c(C(=O)c3ccc(O)cc3)c2O)[C@H]1OC(=O)c1cc(O)c(O)c(O)c1)c1cc(O)c(O)c(O)c1,inactive
16,CC1=C(C)C(=O)C(CCCCCCCCCC[P+](c2ccccc2)(c2ccccc2)c2ccccc2)=CC1=O,active
17,C=CC[C@@H](CC(=O)N[C@@H](CO)Cc1ccccc1)C(=O)NC[C@H](OC(=O)[C@@H](CC=C)Cc1ccc(F)cc1)c1ccccc1,inactive
18,C[C@@H]1CN([C@H](C)CO)C(=O)c2cc(NC(=O)Cn3cnnn3)ccc2O[C@@H]1CN(C)S(C)(=O)=O,inactive
19,C[C@@H]1CCCCO[C@H](CN(C)CC2CCCCC2)[C@H](C)CN([C@H](C)CO)C(=O)c2cc(NC(=O)Nc3cccc4ccccc34)ccc2O1,active
